The campaign covered roughly 5,500 compounds. About 2,000 (36%) were called active. Another 18% or so got no clear call; they are omitted. The list shows a part of the results. A number with no mark means an inactive call. No stated cut-off is given here; in the data, active means normalized growth mostly below about 0.91 (no sharp cut-off); inconclusive means no clear call, values can overlap the other calls; inactive means mostly above about 0.92.
Experiment: chemical genetic growth profiling, strain panel (AID 1159580);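 further: tested at 20 µM; growth read once vehicle control cultures reached saturation at 30 °C; 1 = growth at the plate median or of vehicle wells; lower values mean less growth of the strain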
Conditions: S. cerevisiae deletion strains, growth OD

COC(=O)c1cc(=O)c(O)c2c(O)c(O)ccc2c1
normalized growth (locus YJR043C, strain POL32, hits give low values): 0.709 (active)
normalized growth (locus YJR066W, strain TOR1, hits give low values): 0.556 (active)
normalized growth (locus YKL009W, strain mrt4, hits give low values): 0.773 (active)
normalized growth (locus YKL068W, hits give low values): 0.808 (active)
normalized growth (locus YKL085W, strain MDH1 (second series), hits give low values): 0.793 (active)
normalized growth (locus YKL085W, strain MDH1, hits give low values): 0.793 (active)
normalized growth (locus YKL160W, strain elf1, hits give low values): 1.01
normalized growth (locus YKL190W, strain CNB1, hits give low values): 0.593 (active)
normalized growth (locus YKR001C, strain vps1, hits give low values): 0.764 (active)
normalized growth (locus YKR026C, strain gcn3, hits give low values): 0.961
normalized growth (locus YKR091W, strain srl3, hits give low values): 0.994
normalized growth (locus YLL001W, strain dnm1, hits give low values): 0.99
normalized growth (locus YLL026W, hits give low values): 0.994
normalized growth (locus YLL041C, strain sdh2, hits give low values): 0.999
normalized growth (locus YLR027C, strain aat2, hits give low values): 0.996
normalized growth (locus YLR039C, strain RIC1, hits give low values): 0.354 (active)
normalized growth (locus YLR058C, strain SHM2, hits give low values): 0.696 (active)
normalized growth (locus YLR102C, strain apc9, hits give low values): 0.966
normalized growth (locus YLR113W, strain HOG1, hits give low values): 0.795 (active)
normalized growth (locus YLR221C, strain rsa3, hits give low values): 0.97
normalized growth (locus YLR258W, strain gsy2, hits give low values): 0.996
normalized growth (locus YLR262C, strain YPT6 (second series), hits give low values): 0.847 (active)
normalized growth (locus YLR268W, strain sec22, hits give low values): 0.707 (active)
normalized growth (locus YLR320W, strain mms22, hits give low values): 0.984
normalized growth (locus YLR342W, strain FKS1 (second series), hits give low values): 0.569 (active)
normalized growth (locus YLR342W, strain FKS1, hits give low values): 0.978
normalized growth (locus YLR357W, strain rsc2, hits give low values): 0.925
normalized growth (locus YLR370C, strain arc18, hits give low values): 0.999
normalized growth (locus YLR371W, strain rom2, hits give low values): 0.781 (active)
normalized growth (locus YLR384C, strain iki3, hits give low values): 0.995
normalized growth (locus YLR418C, strain cdc73, hits give low values): 0.629 (active)
normalized growth (locus YML016C, strain PPZ1, hits give low values): 0.771 (active)
normalized growth (locus YML032C, strain rad52, hits give low values): 0.73 (active)
normalized growth (locus YML120C, strain ndi1, hits give low values): 0.997
normalized growth (locus YML124C, strain tub3, hits give low values): 0.952
normalized growth (locus YMR058W, strain fet3, hits give low values): 0.89 (active)
normalized growth (locus YMR078C, strain ctf18, hits give low values): 0.943
normalized growth (locus YMR125W, strain sto1, hits give low values): 0.989
normalized growth (locus YMR129W, hits give low values): 0.988
normalized growth (locus YMR205C, strain PFK2, hits give low values): 0.987
normalized growth (locus YMR223W, strain ubp8, hits give low values): 0.818 (active)
normalized growth (locus YMR231W, strain pep5, hits give low values): 0.995
normalized growth (locus YMR263W, strain SAP30, hits give low values): 0.882 (active)
normalized growth (locus YMR307W, strain GAS1, hits give low values): 0.477 (active)
normalized growth (locus YNL067W, strain RPL9B, hits give low values): 0.745 (active)
normalized growth (locus YNL071W, strain lat1, hits give low values): 1.02
normalized growth (locus YNL153C, strain GIM3, hits give low values): 0.841 (active)
normalized growth (locus YNL183C, strain NPR1, hits give low values): 0.643 (active)
normalized growth (locus YNL209W, strain ssb2, hits give low values): 0.99
normalized growth (locus YNL233W, strain BNI4, hits give low values): 0.678 (active)
normalized growth (locus YNL248C, strain rpa49, hits give low values): 0.99
normalized growth (locus YNL250W, strain rad50, hits give low values): 0.62 (active)
normalized growth (locus YNL271C, strain bni1, hits give low values): 0.731 (active)
normalized growth (locus YNL298W, strain CLA4, hits give low values): 0.725 (active)
normalized growth (locus YNL307C, strain MCK1, hits give low values): 0.953
normalized growth (locus YNL322C, strain KRE1 (second series), hits give low values): 0.967
normalized growth (locus YNL322C, strain KRE1, hits give low values): 0.638 (active)
normalized growth (locus YNR049C, strain mso1, hits give low values): 0.998
normalized growth (locus YNR052C, strain pop2, hits give low values): 0.7 (active)
normalized growth (locus YOL006C, strain TOP1, hits give low values): 0.326 (active)
normalized growth (locus YOL012C, strain htz1): 0.795
normalized growth (locus YOL147C, strain pex11, hits give low values): 0.91 (active)
normalized growth (locus YOR001W, strain rrp6, hits give low values): 0.985
normalized growth (locus YOR061W, strain CKA2, hits give low values): 0.664 (active)
normalized growth (locus YOR069W, strain VPS5, hits give low values): 0.796 (active)
normalized growth (locus YOR070C, strain gyp1, hits give low values): 0.995
normalized growth (locus YOR080W, strain dia2, hits give low values): 0.983
normalized growth (locus YOR083W, strain WHI5, hits give low values): 1
normalized growth (locus YOR106W, strain vam3, hits give low values): 0.966
normalized growth (locus YOR136W, strain idh2, hits give low values): 0.869 (active)
normalized growth (locus YOR144C, strain elg1, hits give low values): 0.822 (active)
normalized growth (locus YOR184W, strain ser1, hits give low values): 0.801 (active)
normalized growth (locus YOR231W, strain MKK1, hits give low values): 0.672 (active)
normalized growth (locus YOR265W, strain rbl2, hits give low values): 0.994
normalized growth (locus YOR270C, strain vph1, hits give low values): 1.04
normalized growth (locus YOR290C, strain snf2, hits give low values): 0.94
normalized growth (locus YOR316C, strain cot1, hits give low values): 0.952
normalized growth (locus YPL051W, strain arl3, hits give low values): 0.982
normalized growth (locus YPL078C, strain atp4, hits give low values): 1.02
normalized growth (locus YPL106C, strain sse1, hits give low values): 0.965
normalized growth (locus YPL240C, strain hsp82, hits give low values): 0.978
normalized growth (locus YPL241C, strain CIN2, hits give low values): 0.943
normalized growth (locus YPL256C, strain CLN2, hits give low values): 0.787 (active)
normalized growth (locus YPR119W, strain clb2, hits give low values): 0.94
normalized growth (locus YPR141C, strain kar3, hits give low values): 0.777 (active)
normalized growth (locus YPR163C, strain tif3, hits give low values): 0.832 (active)
normalized growth (locus YPR167C, strain met16, hits give low values): 0.802 (active)
normalized growth (strain wtn01, hits give low values): 0.785 (active)
